# Test results: PMC7862700, “An all-to-all approach to the identification of sequence-specific readers for epigenetic DNA modifications on cytosine”
# Key:
# Assay in all cases: DAPPL (digital affinity profiling via proximity ligation, sequencing); 10 mM Tris-HCl pH 7.5, 50 mM NaCl, 1 mM DTT, 4% glycerol, room temperature, 30 min; GST-TFs on glutathione beads, 16-mer random dsDNA library, 0.1% formaldehyde crosslink after washing; high values mean tight binding
# FLI1 = biological target: T1, FLI1 (Homo sapiens, UniProt Q01543 1-452); conditions: protein: recombinant; tags: N-terminal GST; dsDNA, one strand shown
# T1 sequence: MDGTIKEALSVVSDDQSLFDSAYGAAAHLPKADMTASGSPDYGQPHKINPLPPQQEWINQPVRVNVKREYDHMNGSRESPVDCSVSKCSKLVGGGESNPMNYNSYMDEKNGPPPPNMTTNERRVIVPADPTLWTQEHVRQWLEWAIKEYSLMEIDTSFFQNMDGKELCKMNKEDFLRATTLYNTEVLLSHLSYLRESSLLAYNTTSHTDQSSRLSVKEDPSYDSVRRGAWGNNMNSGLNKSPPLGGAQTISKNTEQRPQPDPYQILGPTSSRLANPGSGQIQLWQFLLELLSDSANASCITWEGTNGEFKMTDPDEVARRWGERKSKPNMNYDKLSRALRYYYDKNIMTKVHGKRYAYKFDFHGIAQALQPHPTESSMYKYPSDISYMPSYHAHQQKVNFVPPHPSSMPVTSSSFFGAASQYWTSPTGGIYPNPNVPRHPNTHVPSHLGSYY
# Summary of the method: (§1)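 GST fusions of human transcription factors were expressed in yeast and captured with glutathione beads. Once given DNA barcodes and pooled alongside a tag-only sample, they were incubated for 30 min at room temperature with 200 nmole of a random double-stranded 16-mer DNA library in Tris/NaCl/DTT/glycerol buffer, then washed, crosslinked (0.1% formaldehyde), proximity-ligated, PCR-amplified and sequenced on an Illumina NextSeq500. The binding signal of each hexamer is its read frequency for a factor divided by its frequency for the tag-only sample.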
# ELK1 = biological target: T2, ELK1 (Homo sapiens, UniProt P19419 1-428); conditions: protein: recombinant; tags: N-terminal GST; dsDNA, one strand shown
# T2 sequence: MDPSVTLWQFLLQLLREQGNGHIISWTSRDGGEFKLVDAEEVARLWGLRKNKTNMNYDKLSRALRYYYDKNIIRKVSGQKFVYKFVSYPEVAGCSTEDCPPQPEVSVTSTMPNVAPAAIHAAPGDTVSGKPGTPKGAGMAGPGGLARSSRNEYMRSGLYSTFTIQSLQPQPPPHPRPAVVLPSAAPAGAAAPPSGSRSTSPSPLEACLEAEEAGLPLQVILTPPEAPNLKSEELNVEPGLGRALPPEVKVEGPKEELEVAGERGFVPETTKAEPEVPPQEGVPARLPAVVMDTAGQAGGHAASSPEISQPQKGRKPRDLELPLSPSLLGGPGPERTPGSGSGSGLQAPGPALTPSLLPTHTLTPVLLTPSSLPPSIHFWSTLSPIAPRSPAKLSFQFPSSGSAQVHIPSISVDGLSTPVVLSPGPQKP
# Summary of the method: as §1
# GABPA = biological target: T3, GABPA (Homo sapiens, UniProt Q06546 1-454); conditions: protein: recombinant; tags: N-terminal GST; dsDNA, one strand shown
# T3 sequence: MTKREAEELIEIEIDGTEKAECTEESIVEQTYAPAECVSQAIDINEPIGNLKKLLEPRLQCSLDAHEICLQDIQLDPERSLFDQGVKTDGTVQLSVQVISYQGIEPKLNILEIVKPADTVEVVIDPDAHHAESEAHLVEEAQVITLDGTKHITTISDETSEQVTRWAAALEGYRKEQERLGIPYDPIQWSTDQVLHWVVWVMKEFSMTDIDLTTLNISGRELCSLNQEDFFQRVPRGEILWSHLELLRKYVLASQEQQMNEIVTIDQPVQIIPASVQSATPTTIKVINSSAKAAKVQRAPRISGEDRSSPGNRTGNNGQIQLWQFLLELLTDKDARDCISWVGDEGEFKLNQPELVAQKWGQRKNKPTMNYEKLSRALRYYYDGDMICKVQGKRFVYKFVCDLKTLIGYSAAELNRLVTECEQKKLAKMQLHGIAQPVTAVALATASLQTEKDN
# Summary of the method: as §1
# ERG = biological target: T4, ERG (Homo sapiens, UniProt P11308 1-479); conditions: protein: recombinant; tags: N-terminal GST; dsDNA, one strand shown
# T4 sequence: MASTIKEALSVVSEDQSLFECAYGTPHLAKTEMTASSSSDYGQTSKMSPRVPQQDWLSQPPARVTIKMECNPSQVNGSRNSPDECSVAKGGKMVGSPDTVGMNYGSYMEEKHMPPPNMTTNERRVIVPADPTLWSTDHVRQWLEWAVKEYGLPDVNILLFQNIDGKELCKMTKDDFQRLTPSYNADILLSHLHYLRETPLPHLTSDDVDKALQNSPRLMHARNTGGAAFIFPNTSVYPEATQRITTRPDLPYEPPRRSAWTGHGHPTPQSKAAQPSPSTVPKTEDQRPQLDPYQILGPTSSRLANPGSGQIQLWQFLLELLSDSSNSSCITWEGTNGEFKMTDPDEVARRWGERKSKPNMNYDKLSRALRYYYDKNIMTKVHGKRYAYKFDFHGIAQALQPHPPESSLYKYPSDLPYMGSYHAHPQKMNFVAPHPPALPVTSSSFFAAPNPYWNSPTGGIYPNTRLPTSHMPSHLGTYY
# Summary of the method: as §1
# ELF1 = ELF1 (Homo sapiens, UniProt P32519 1-619); conditions: protein: recombinant; tags: N-terminal GST; dsDNA, one strand shown
# ELF1, sequence (P32519 whole entry): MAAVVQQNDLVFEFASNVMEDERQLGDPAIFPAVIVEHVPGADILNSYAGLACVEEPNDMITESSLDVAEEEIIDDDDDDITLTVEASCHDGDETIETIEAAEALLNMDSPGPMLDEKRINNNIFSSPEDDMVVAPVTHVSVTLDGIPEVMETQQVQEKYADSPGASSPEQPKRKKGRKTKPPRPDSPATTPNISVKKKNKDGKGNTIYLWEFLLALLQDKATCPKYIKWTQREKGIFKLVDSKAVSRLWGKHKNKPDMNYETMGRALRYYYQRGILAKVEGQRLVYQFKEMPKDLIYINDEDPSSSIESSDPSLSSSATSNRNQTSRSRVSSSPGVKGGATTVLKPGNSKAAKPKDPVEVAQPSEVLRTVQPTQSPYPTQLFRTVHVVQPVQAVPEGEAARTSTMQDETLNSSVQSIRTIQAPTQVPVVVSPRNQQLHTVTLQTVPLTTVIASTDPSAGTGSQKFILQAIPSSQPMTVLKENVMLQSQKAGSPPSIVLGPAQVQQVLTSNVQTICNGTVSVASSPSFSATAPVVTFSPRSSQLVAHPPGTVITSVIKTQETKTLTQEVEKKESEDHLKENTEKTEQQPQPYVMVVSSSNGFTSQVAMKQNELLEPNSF
# Summary of the method: as §1
# EHF = biological target: T5, EHF (Homo sapiens, UniProt Q9NZC4 1-300); conditions: protein: recombinant; tags: N-terminal GST; dsDNA, one strand shown
# T5 sequence: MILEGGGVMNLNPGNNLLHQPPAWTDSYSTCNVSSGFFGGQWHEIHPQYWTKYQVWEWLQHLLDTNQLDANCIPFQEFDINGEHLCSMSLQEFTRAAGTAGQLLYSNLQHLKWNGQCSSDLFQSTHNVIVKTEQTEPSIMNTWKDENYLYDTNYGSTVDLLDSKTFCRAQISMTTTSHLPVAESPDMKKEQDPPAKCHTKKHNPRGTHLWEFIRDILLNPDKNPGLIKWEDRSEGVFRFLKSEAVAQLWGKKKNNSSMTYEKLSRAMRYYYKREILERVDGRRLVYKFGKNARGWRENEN
# Summary of the method: as §1
# SPI1 = SPI1 (Homo sapiens, UniProt P17947 1-270); conditions: protein: recombinant; tags: N-terminal GST; dsDNA, one strand shown
# Summary of the method: as §1
# SPIB = SPIB (Homo sapiens, UniProt Q01892 1-262); conditions: protein: recombinant; tags: N-terminal GST; dsDNA, one strand shown
# SPIB, sequence (Q01892 whole entry): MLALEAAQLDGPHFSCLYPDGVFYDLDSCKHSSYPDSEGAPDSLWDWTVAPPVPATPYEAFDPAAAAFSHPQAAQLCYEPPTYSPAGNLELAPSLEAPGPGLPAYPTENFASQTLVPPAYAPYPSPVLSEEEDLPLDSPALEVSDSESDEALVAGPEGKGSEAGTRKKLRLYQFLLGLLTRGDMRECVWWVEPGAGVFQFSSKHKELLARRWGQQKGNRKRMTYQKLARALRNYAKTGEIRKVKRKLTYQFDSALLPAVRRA
# Summary of the method: as §1
# ELK3 = biological target: T6, ELK3 (Homo sapiens, UniProt P41970 1-407); conditions: protein: recombinant; tags: N-terminal GST; dsDNA, one strand shown
# T6 sequence: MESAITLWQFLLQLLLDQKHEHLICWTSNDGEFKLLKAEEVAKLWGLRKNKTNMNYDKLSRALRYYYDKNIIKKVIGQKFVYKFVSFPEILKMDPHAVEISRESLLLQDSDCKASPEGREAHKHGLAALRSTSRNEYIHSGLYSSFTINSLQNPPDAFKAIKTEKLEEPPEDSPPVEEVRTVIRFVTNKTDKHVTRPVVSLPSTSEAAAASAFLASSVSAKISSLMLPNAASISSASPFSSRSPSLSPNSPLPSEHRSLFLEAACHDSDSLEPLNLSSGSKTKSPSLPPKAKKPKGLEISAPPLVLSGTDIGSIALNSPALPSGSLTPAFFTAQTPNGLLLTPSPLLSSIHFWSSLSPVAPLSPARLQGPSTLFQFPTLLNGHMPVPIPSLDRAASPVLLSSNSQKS
# Summary of the method: as §1
# FEV = biological target: T7, FEV (Homo sapiens, UniProt Q99581 1-238); conditions: protein: recombinant; tags: N-terminal GST; dsDNA, one strand shown
# T7 sequence: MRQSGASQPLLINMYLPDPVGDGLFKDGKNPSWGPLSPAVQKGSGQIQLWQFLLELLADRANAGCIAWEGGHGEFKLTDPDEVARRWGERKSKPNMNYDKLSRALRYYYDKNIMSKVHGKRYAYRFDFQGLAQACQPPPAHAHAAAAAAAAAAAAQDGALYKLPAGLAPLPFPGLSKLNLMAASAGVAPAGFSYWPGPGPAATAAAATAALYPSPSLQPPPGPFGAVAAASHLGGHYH
# Summary of the method: as §1
# ETV5 = ETV5 (Homo sapiens, UniProt P41161 1-510); conditions: protein: recombinant; tags: N-terminal GST; dsDNA, one strand shown
# ETV5, sequence (P41161 whole entry): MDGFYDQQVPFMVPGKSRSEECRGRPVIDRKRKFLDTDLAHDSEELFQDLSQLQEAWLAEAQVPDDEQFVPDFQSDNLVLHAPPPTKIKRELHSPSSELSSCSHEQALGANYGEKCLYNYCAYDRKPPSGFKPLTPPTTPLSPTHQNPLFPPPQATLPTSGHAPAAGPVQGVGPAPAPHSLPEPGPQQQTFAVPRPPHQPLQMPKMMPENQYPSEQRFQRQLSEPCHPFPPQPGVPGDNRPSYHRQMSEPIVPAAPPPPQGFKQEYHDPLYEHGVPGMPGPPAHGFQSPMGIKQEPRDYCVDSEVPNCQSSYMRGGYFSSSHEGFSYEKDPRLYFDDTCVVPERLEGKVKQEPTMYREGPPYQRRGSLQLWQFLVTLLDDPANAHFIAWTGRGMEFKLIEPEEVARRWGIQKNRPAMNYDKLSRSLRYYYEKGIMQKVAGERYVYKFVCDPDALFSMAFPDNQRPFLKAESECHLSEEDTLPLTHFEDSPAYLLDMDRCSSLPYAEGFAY
# Summary of the method: as §1
# HSF1 = HSF1 (Homo sapiens, UniProt Q00613 1-529); conditions: protein: recombinant; tags: N-terminal GST; chain copies: 3; dsDNA, one strand shown
# HSF1, sequence (Q00613 whole entry): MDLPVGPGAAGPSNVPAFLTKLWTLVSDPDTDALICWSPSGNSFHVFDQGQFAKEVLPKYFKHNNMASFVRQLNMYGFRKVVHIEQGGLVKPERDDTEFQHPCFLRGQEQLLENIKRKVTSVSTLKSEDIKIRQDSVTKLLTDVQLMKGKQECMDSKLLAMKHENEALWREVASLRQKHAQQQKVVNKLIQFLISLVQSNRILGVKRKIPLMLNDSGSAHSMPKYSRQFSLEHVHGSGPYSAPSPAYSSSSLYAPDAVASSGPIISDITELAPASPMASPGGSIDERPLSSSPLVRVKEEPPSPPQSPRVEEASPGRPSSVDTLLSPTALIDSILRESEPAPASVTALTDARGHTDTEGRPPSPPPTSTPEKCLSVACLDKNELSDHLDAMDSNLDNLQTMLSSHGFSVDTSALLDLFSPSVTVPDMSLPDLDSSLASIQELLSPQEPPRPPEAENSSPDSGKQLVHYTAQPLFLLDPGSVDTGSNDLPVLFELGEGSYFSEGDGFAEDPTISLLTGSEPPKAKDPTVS
# Summary of the method: as §1
# SPIC = biological target: T8, SPIC (Homo sapiens, UniProt Q8N5J4 1-248); conditions: protein: recombinant; tags: N-terminal GST; dsDNA, one strand shown
# T8 sequence: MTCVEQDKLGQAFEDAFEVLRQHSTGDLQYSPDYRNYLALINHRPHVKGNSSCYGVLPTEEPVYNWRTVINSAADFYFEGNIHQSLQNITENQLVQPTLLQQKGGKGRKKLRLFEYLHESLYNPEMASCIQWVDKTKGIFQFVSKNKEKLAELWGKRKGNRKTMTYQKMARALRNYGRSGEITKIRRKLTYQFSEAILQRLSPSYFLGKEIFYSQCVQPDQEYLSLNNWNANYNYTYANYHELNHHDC
# Summary of the method: as §1
# ELF4 = ELF4 (Homo sapiens, UniProt Q99607 1-663); conditions: protein: recombinant; tags: N-terminal GST; dsDNA, one strand shown
# ELF4, sequence (Q99607 whole entry): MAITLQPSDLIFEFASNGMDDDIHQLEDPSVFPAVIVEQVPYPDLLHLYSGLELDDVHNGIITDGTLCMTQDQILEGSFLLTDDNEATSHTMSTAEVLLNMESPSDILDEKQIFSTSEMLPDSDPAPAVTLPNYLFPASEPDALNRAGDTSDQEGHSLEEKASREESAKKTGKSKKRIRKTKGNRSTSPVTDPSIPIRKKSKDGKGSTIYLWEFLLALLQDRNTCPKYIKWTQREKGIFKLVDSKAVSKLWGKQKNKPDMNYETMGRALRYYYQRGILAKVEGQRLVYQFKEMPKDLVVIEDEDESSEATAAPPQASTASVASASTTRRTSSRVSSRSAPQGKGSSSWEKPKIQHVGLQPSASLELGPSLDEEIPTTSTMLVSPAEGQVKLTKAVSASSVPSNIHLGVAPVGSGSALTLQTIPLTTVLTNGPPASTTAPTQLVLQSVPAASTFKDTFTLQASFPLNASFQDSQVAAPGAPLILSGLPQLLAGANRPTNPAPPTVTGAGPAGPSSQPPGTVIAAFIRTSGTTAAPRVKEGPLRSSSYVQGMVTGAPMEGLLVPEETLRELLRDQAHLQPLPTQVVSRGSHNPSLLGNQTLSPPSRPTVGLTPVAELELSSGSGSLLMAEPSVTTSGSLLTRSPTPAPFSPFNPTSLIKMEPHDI
# Summary of the method: as §1
# ELK4 = biological target: T9, ELK4 (Homo sapiens, UniProt P28324-2 1-405); conditions: protein: recombinant; tags: N-terminal GST; dsDNA, one strand shown
# T9 sequence: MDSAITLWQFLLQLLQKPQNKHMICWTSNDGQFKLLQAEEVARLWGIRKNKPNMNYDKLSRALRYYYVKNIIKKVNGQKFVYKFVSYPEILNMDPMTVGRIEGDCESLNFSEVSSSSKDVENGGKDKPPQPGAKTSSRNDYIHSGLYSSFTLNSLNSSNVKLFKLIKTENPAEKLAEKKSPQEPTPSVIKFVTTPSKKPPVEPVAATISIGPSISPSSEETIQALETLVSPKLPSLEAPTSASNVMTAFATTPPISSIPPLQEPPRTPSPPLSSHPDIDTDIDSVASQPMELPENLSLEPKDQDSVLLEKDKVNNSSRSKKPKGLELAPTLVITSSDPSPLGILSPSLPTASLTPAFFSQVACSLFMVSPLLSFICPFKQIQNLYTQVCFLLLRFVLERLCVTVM
# Summary of the method: as §1
# ETV2 = biological target: T10, ETV2 (Homo sapiens, UniProt O00321 1-342); conditions: protein: recombinant; tags: N-terminal GST; dsDNA, one strand shown
# T10 sequence: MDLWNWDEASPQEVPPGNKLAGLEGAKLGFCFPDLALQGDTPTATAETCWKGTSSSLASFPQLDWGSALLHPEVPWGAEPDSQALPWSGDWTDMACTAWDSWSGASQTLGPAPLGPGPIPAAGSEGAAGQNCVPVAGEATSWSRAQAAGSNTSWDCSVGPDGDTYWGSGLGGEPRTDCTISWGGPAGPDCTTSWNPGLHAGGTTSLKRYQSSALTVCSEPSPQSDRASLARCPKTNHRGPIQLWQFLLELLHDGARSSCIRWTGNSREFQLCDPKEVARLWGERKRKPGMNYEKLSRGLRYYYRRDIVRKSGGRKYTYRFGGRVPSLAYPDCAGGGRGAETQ
# Summary of the method: as §1
# ELF3 = biological target: T11, ELF3 (Homo sapiens, UniProt P78545 1-371); conditions: protein: recombinant; tags: N-terminal GST; dsDNA, one strand shown
# T11 sequence: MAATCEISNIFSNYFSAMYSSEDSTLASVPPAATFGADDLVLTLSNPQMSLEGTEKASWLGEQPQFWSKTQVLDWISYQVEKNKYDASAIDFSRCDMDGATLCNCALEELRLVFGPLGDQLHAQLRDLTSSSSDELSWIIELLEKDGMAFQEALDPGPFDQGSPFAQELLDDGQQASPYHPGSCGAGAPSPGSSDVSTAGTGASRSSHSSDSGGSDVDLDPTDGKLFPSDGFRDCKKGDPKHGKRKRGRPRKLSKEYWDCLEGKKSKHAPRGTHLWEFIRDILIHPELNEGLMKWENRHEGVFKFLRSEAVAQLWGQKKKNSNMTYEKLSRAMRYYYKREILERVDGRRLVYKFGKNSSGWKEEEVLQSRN
# Summary of the method: as §1
# ETV1 = ETV1 (Homo sapiens, UniProt P50549 1-477); conditions: protein: recombinant; tags: N-terminal GST; dsDNA, one strand shown
# ETV1, sequence (P50549 whole entry): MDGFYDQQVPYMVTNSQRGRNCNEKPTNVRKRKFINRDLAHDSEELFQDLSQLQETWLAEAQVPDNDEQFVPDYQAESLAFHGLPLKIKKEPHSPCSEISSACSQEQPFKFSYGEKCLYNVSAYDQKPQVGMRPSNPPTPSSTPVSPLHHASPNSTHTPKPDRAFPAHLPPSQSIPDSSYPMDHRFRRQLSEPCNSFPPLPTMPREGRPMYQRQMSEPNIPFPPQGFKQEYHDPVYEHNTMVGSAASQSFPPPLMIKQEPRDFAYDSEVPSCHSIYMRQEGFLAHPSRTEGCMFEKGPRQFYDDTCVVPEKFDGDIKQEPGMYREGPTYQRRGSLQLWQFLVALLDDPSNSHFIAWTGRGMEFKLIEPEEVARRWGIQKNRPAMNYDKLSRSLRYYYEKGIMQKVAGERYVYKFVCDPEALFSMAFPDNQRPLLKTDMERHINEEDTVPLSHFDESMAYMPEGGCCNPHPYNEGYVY
# Summary of the method: as §1
sequence,measurement,setting,value
TGCCGA,binding signal,FLI1,"1.07 fold enrichment (6-mer frequency, TF over GST control)"
same,binding signal,ELK1,"1.25 fold enrichment (6-mer frequency, TF over GST control)"
same,binding signal,GABPA,"1.21 fold enrichment (6-mer frequency, TF over GST control)"
same,binding signal,ERG,"1.1 fold enrichment (6-mer frequency, TF over GST control)"
same,binding signal,ELF1,"1.03 fold enrichment (6-mer frequency, TF over GST control)"
same,binding signal,EHF,"1.24 fold enrichment (6-mer frequency, TF over GST control)"
same,binding signal,SPI1,"1.2 fold enrichment (6-mer frequency, TF over GST control)"
same,binding signal,SPIB,"1.18 fold enrichment (6-mer frequency, TF over GST control)"
same,binding signal,ELK3,"1.1 fold enrichment (6-mer frequency, TF over GST control)"
same,binding signal,FEV,"1.11 fold enrichment (6-mer frequency, TF over GST control)"
same,binding signal,ETV5,"1.19 fold enrichment (6-mer frequency, TF over GST control)"
same,binding signal,HSF1,"1.07 fold enrichment (6-mer frequency, TF over GST control)"
same,binding signal,SPIC,"1.37 fold enrichment (6-mer frequency, TF over GST control)"
same,binding signal,ELF4,"1.19 fold enrichment (6-mer frequency, TF over GST control)"
same,binding signal,ELK4,"1.14 fold enrichment (6-mer frequency, TF over GST control)"
same,binding signal,ETV2,"1.08 fold enrichment (6-mer frequency, TF over GST control)"
same,binding signal,ELF3,"1.16 fold enrichment (6-mer frequency, TF over GST control)"
same,binding signal,ETV1,"1.14 fold enrichment (6-mer frequency, TF over GST control)"
